# Active and inactive are the calls of the source.
# How the values were obtained:
# Albumin (Bos taurus) = Albumin (Bos taurus) (UniProt P02769); test: compounds binding labelled BSA control protein – biochemical, small-molecule microarray, Alexa647 label, 635/667 nm fluorescence, artefact control for SMM control protein annotation, profiling panel (AID 1118); conditions: BSA-A647 binding, fluorescence 635 nm, higher = more signal;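 also: score merges 667 nm emission intensity and signal-to-noise per printed compound spot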
# [1] = probe aXIP binding to arrayed compounds – biochemical, NeuroSMM set, 635/667 nm fluorescence, primary screen (AID 1119); conditions: small-molecule microarray, higher = more signal, called active from +8 up or from −8 down;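 also: probe is the protein aXip251-270 applied at 1 µg/mL to compound-printed slides; binding of probe to printed compounds measured as 667 nm fluorescence plus signal to noise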
# [2] = probe aNOTCH3 binding on compound microarray – biochemical, small-molecule microarray, 635/667 nm fluorescence, primary screen (AID 1120); conditions: higher = more signal;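 also: probe is a biotin-tagged antibody raised against NOTCH3 rather than NOTCH3 protein; score merges spot fluorescence near 667 nm with spot signal to noise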
# [3] = probe aNOTCH2 binding on compound microarray – biochemical, small-molecule microarray, 635/667 nm fluorescence, primary screen (AID 1121); conditions: higher = more signal;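 also: score merges feature fluorescence read at 667 nm with its signal to noise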
# [4] = target: Carbonic anhydrase 2 (Homo sapiens) (UniProt P00918); test: compounds binding carbonic anhydrase 2 – biochemical, small-molecule microarray, Alexa647-labelled CAII, profiling panel (AID 1122); conditions: CAII-A647 binding fluorescence, higher = more signal
# [5] = COS7 lysate on small-molecule microarray, probe aHis, 635 nm (AID 1123); conditions: COS7 cell lysate, fluorescence, higher = more signal;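 also: z-score combines 667nm fluorescence intensity with signal-to-noise per printed compound spot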
# [6] = probe aLAP1 signal on lysate-treated microarray – cell lysate, small-molecule microarray, COS7 lysate, primary screen (AID 1124); conditions: probe aLAP1, fluorescence, higher = more signal;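 also: lysate comes from COS7 cells expressing LAP1 and is applied at 0.3 µg/mL; score merges spot fluorescence near 667 nm with signal-to-noise over triplicate slides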
# Sam68 (KHDRBS1) = test: compounds binding KHDRBS1 protein – biochemical, small-molecule microarray, 635 nm fluorescence, primary screen (AID 1125); conditions: higher = more signal;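 also: score merges 667 nm channel intensity with signal to noise over triplicate slides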
# [7] = system: Chordin-like protein 2 (CHRDL2); test: compounds binding chordin-like 2 – biochemical, small-molecule microarray, 635 nm fluorescence, primary screen (AID 1126); conditions: fluorescence 635 nm, higher = more signal;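 also: printed compound slides probed with Chrdl2 protein at 4 µg/mL for 1 h at 4 C; score merges 667 nm emission intensity with signal to noise over three replicate slides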
# [8] = target: Concanavalin-A (Canavalia ensiformis) (UniProt P02866); test: compounds binding concanavalin A lectin – biochemical, small-molecule microarray, Alexa647 label, 635 nm, artefact control for SMM control protein annotation, primary screen (AID 1127); conditions: ConA-A647 binding fluorescence, higher = more signal;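 also: z combines 667 nm emission intensity with signal-to-noise across three replicate slides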
# [9] = compounds binding Alexa647 anti-His antibody – biochemical, small-molecule microarray, 635 nm fluorescence, artefact control for SMM control protein annotation, primary screen (AID 1128); conditions: higher = more signal;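 also: score merges feature fluorescence with signal-to-noise for each printed compound spot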
# [10] = system: Human papillomavirus type 1a E7 protein (residues 1-88); test: HPV1a E7 small-molecule binders, primary screen, biochemical, small-molecule microarray, residues 1-88, 635 nm (AID 1129); conditions: small-molecule microarray binding, fluorescence 635 nm; higher = more signal
# [11] = target: Focal adhesion kinase 1 (Homo sapiens) (UniProt Q05397); test: PTK2 protein binding on printed compound slides – biochemical, small-molecule microarray, 635/667 nm fluorescence, BSA, DTT, primary screen (AID 1130); conditions: 635 nm fluorescence, higher = more signal;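 also: composite of spot emission at 667 nm and signal to noise over triplicate slides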
# [12] = system: Fibrinogen (Alexa647-labelled); test: Alexa647-fibrinogen binding to printed small molecules – biochemical, small-molecule microarray, 635/667 nm fluorescence, artefact control for SMM control-protein annotation, profiling panel (AID 1131); conditions: fibrinogen-A647 binding fluorescence, higher = more signal;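 also: z-score merges 667 nm fluorescence with per-spot signal-to-noise over triplicate slides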
# [13] = target: Follistatin (Homo sapiens) (UniProt P19883); test: FST protein binding to printed compounds – biochemical, small-molecule microarray, 635/667 nm fluorescence, primary screen (AID 1132); conditions: 635 nm fluorescence, higher = more signal
# [14] = target: Fibroblast growth factor 2 (Homo sapiens) (UniProt P09038); test: basic fibroblast growth factor binding to printed compounds – biochemical, small-molecule microarray, 635/667 nm fluorescence, primary screen (AID 1133); conditions: FGF2, fluorescence 635/667, higher = more signal
# [15] = JC-1 mitochondrial potential readout, lung cancer cells – cell-based, A549, JC-1 fluorescence, basal, 24 h, 100 nL, profiling panel (AID 1138); conditions: higher = more signal;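 also: A549 lung adenocarcinoma cells under basal conditions with no added stimulus; test concentration not given here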
# Lefty1 = Lefty1 protein binding to printed compounds – biochemical, small-molecule microarray, 635/667 nm fluorescence, primary screen (AID 1139); conditions: fluorescence 635/667, higher = more signal
# [16] = system: wheat germ agglutinin (Triticum aestivum), Alexa647-labelled; test: Alexa647-WGA lectin binding to printed small molecules – biochemical, small-molecule microarray, 635/667 nm fluorescence, artefact control for SMM control-protein annotation, profiling panel (AID 1140); conditions: WGA-A647 binding, 635 nm fluorescence, higher = more signal;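 also: score merges 667 nm feature emission with signal to noise over triplicate slides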
# [17] = target: Luciferin 4-monooxygenase (Photinus pyralis) (UniProt P08659); test: inhibition of purified Photinus pyralis luciferase – biochemical, luminescence, purified enzyme, 2006 set, primary screen (AID 1141); conditions: purified firefly luciferase, SteadyGlo luminescence, 30 min; higher = more signal, called active from +8 up or from −8 down;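 also: cell-free assay with purified firefly luciferase at 100 ng per well in PBS; test concentration not given here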
# Luciferin 4-monooxygenase (Photinus pyralis), sequence (P08659 whole entry, looked up): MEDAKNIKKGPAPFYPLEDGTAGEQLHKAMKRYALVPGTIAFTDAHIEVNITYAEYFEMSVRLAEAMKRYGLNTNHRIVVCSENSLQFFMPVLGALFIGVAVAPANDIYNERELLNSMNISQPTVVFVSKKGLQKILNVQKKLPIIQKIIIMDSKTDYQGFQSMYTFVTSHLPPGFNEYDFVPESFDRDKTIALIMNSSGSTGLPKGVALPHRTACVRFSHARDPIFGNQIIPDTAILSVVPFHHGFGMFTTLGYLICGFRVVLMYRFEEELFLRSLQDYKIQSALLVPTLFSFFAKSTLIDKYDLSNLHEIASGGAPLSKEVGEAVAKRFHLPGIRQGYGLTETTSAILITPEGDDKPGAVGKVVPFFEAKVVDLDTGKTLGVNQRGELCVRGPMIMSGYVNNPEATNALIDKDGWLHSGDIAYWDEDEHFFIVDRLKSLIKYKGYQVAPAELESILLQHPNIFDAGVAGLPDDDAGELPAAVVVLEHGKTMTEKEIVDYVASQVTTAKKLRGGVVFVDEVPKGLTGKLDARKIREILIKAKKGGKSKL
# Follistatin (Homo sapiens), sequence (P19883 whole entry, looked up): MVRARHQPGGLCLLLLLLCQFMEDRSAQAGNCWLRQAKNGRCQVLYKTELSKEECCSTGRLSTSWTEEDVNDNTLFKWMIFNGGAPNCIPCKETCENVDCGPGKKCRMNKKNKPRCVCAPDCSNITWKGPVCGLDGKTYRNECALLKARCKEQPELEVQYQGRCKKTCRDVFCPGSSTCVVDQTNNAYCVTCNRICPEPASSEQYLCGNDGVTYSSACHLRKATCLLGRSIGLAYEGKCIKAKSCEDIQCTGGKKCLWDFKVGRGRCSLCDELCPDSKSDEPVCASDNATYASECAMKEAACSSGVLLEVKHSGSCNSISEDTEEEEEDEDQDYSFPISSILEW
# Focal adhesion kinase 1 (Homo sapiens), sequence (Q05397 whole entry, looked up): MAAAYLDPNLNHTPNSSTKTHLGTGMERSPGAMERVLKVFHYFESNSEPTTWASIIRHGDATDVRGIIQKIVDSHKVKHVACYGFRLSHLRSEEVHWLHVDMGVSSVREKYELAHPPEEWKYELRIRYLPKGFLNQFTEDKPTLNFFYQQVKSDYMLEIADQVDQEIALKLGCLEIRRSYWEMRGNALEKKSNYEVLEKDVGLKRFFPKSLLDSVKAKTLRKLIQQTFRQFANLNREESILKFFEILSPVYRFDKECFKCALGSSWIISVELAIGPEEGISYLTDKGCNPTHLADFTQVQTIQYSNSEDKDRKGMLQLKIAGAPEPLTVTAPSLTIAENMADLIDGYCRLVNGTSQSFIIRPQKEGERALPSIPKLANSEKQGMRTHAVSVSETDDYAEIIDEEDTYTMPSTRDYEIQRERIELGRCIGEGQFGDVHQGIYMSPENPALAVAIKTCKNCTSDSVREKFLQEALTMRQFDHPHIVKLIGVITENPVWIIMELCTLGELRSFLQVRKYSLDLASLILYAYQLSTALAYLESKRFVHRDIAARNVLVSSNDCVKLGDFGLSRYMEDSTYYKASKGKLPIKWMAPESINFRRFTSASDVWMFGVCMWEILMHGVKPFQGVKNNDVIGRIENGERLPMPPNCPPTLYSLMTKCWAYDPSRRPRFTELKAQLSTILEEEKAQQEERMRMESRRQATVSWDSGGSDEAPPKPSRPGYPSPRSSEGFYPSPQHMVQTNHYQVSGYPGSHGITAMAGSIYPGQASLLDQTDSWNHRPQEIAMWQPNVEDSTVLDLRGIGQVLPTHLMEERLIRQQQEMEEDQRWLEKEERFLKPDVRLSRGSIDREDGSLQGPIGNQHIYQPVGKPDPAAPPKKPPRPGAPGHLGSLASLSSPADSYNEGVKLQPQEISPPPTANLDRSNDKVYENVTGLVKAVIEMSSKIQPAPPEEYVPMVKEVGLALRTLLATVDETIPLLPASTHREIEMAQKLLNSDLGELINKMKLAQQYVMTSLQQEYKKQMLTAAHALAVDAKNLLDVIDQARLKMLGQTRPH
# Albumin (Bos taurus), sequence (P02769 whole entry, looked up): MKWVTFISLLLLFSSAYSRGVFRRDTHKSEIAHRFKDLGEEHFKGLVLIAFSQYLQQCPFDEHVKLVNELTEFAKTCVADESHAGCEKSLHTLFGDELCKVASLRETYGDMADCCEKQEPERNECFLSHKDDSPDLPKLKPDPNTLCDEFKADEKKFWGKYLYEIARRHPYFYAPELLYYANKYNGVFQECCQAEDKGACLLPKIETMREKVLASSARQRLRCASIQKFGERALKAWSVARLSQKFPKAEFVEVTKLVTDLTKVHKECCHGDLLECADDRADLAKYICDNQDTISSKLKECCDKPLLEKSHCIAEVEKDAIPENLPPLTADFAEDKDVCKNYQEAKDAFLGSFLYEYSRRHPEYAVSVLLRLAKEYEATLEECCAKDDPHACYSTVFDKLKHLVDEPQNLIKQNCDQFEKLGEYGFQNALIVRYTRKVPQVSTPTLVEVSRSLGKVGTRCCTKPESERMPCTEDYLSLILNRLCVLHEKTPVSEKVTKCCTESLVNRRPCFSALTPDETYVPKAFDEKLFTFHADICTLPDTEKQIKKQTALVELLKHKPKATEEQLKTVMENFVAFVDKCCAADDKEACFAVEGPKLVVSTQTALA
# Concanavalin-A (Canavalia ensiformis), sequence (P02866 whole entry, looked up): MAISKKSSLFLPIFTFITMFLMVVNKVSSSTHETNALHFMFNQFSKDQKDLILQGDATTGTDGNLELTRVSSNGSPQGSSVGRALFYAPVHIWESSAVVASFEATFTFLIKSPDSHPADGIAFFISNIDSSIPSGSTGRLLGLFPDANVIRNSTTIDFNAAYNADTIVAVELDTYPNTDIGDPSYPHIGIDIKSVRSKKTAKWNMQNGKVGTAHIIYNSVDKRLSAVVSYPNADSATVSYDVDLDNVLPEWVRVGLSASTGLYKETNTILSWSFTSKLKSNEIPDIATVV
# Fibroblast growth factor 2 (Homo sapiens), sequence (P09038 whole entry, looked up): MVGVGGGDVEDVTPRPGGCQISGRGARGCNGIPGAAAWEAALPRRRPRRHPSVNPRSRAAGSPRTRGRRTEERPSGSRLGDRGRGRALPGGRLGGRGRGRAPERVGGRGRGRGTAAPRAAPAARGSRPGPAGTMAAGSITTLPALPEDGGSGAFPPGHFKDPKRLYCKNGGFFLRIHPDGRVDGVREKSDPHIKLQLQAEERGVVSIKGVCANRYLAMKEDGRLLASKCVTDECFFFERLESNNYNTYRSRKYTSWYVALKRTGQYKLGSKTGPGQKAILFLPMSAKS
Structure (SMILES),composite z-score (Albumin (Bos taurus)),composite Z-score [1],composite z-score [2],composite z-score [3],composite z-score [4],composite z-score [5],composite z-score [6],composite z-score (Sam68 (KHDRBS1)),composite z-score [7],composite z-score [8],composite z-score [9],composite z-score [10],composite z-score [11],composite z-score [12],composite z-score [13],composite z-score [14],z-score [15],composite z-score (Lefty1),composite z-score [16],z-score [17]
CC(=O)OC[C@H]1O[C@H](C#CCCc2ccccc2)C=C[C@@H]1OC(C)=O,0.829,-0.399 (inactive),0.106,-0.0727,0.376,2.2,-0.332,0.179,0.697,0.127,0.538,-0.417,-0.34,0.884,0.518,0.461,0.0303,1.22,-0.225,-0.97 (inactive)
CC(C)CON=C1C[C@@H](O)[C@@H](O)[C@@H]2[C@@H]3C(=O)N(Cc4ccccc4)C(=O)[C@@H]3CC[C@H]12,0.428,-0.288 (inactive),-0.0679,-0.122,0.0889,0.211,-0.366,0.51,0.447,0.321,0.247,0.502,0.052,0.666,0.363,0.474,-1.03,0.669,0.134,1.14 (inactive)
CC(CCN1CCc2nc(-c3ccccc3)c(-c3ccccc3)cc2C1)=NO[C@H](C)c1cn([C@H](CO)Cc2ccccc2)nn1,0.901,-0.248 (inactive),-0.155,-0.161,0.367,0.585,0.0245,-0.29,0.26,0.158,0.955,0.137,0.0132,0.689,0.677,0.882,2.22,0.313,0.158,-0.595 (inactive)
CC(C)CON=C1C[C@@H](O)[C@@H](O)[C@@H]2[C@@H]3C(=O)N([C@@H](C)c4ccccc4)C(=O)[C@@H]3CC[C@@H]12,0.538,-0.293 (inactive),-0.145,-0.153,-0.139,-0.039,-0.0296,0.132,0.417,0.0928,0.0924,0.124,-0.164,0.501,-0.319,0.114,-0.655,-0.162,0.252,0.999 (inactive)
O=C1C[C@H](c2ccccc2)[C@H](c2ccc(Br)cc2)O1,0.275,0.372 (inactive),-0.182,-0.117,-0.202,-0.652,-1.07,-0.179,0.143,-0.394,0.443,-0.374,0.718,-0.233,-0.126,-0.0946,-0.421,0.0985,-0.236,-1.8 (inactive)
O=C1C=C[C@@H](O)[C@@H]2[C@@H]3C(=O)N(Cc4ccc5c(c4)OCO5)C(=O)[C@@H]3CC[C@@H]12,0.147,-0.88 (inactive),0.123,-0.0567,-0.137,0.163,0.129,0.627,0.761,0.748,0.314,0.867,0.185,0.546,0.382,0.569,-0.635,0.585,0.0599,-0.276 (inactive)
COC(=O)[C@H](Cc1ccccc1)NC(=O)[C@@H](C)CO,0.317,0.047 (inactive),0.226,-0.181,0.465,0.207,0.143,0.48,0.501,-1.01,0.0868,-0.196,-0.233,0.115,1.28,0.592,-1.2,1.5,0.821,0.716 (inactive)
CC(C)[C@@H](OCc1ccccc1)[C@H](C)C=NO[C@H](C)c1cn([C@@H]2COC[C@H]2O)nn1,0.378,-0.0641 (inactive),0.307,-0.156,-0.133,0.811,0.388,1.3,0.0507,0.584,0.0202,0.693,0.279,0.0524,0.229,0.422,-0.245,0.957,-0.0886,1.06 (inactive)
CCOC(=O)[C@H](CC(C)C)NC(=O)CCC1CC(OC(=O)NCCc2ccc(F)cc2)CC2(CCCC(COC(=O)NCCOC)O2)O1 (stereo not given in full),0.502,0.795 (inactive),-0.0573,-0.171,0.0663,0.5,0.417,1.29,0.515,0.646,0.917,1.04,0.318,0.416,0.839,1.18,-0.382,0.955,0.829,0.958 (inactive)
O=C1[C@H]2[C@H]3[C@H](O)[C@H](O)CC(=NOC[C@@H](O)COCc4ccco4)[C@@H]3CC[C@H]2C(=O)N1Cc1ccc2c(c1)OCO2,0.29,0.564 (inactive),-0.127,-0.148,-0.307,-0.0845,0.123,0.275,1.54,-0.19,-0.133,-0.499,-0.347,-0.952,1.35,1.56,0.96,0.793,-0.63,-0.0365 (inactive)
COC(=O)C(C(=O)OC)C1CCCC(=O)C1 (stereo not given),-0.0912,0.499 (inactive),-0.0391,-0.0694,0.381,0.214,-0.205,-0.0924,0.414,0.468,0.252,0.433,0.193,0.372,0.326,0.692,-1.13,0.804,0.173,0.138 (inactive)

# From PubChem BioAssay
